Screen size: about 16,000 compounds; about 5,700 (36%) were called active. About 24% were inconclusive and are not listed. This is one part of the list. Unmarked numbers belong to inactive results. Calls come from the whole dose curve; as a rule, active = well fitted curve in the direction sought with a large enough effect; inconclusive = small, poorly fitted or top-dose-only effect, or effect the other way; inactive = no such curve, though single readings can be large or run the other way.
biological target: Cytochrome P450 1A2 (Homo sapiens) (UniProt P05177); test: Cytochrome panel assay with activity outcomes; settings: recombinant CYP, pro-luciferin dealkylation, luminescence, p450-cyp1a2; series mostly up to 57.1 µM; activity, negative = inhibition: at the top concentration
% is set by controls: 0 for no effect and ±100 for the full control effect.

Chain of Cytochrome P450 1A2 (Homo sapiens) (P05177 whole entry, looked up): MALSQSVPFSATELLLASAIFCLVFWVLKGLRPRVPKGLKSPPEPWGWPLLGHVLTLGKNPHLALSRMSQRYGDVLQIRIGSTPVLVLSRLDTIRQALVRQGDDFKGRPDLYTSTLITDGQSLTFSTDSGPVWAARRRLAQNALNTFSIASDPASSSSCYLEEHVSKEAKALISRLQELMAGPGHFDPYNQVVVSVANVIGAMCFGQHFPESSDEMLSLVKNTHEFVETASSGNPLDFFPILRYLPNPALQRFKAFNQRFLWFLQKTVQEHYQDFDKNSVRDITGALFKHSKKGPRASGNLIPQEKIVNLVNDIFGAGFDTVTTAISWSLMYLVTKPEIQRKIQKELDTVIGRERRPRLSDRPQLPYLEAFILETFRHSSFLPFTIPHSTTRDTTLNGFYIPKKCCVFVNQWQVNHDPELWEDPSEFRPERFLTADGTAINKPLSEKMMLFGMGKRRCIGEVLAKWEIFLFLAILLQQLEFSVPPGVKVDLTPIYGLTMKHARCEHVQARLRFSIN

| Compound | activity, negative = inhibition | AC50 |
| --- | --- | --- |
| CCOc1ccc(C(=O)O)cc1OC | -16.3% | – |
| COc1ccc(-c2nn3cnnc3s2)cc1OC | – | 20 µM (active) |
| Nc1nc(Cl)cc(NCCO)n1 | -22.6% [at 11.4 µM] | – |
| COc1ccccc1CN1CCCC2(CCN(C(=O)c3c(C)noc3C)CC2)C1 | -1.37% | – |
| O=C(Nc1ccc2c(c1)nc1n2CCN(C2CCCCC2)C1)NC1CCCCC1 | -13.4% | – |
| Cc1nnc(-c2cccc(Br)c2)c2cn(-c3ccc(Br)cc3)nc12 | – | 0.891 µM (active) |
| CCCC(=O)Nc1nc2n(n1)C(c1ccccc1)CC(=O)N2 (stereo not drawn) | 7.91% | – |
| Cc1cc(NC(=O)CN2C(=O)NC(C)(c3ccc(OC(F)F)cc3)C2=O)no1 (stereo not drawn) | -13.6% | – |
| Cc1cccc(C)c1OC1(c2ccccc2)OC(=O)c2ccccc21 (stereo not drawn) | – | 20 µM (active) |
| CSc1nc(Sc2cccc(Cl)c2)c2ccccc2n1 | – | 0.355 µM (active) |
| CS(=O)(=O)c1ccc(-c2cc(Br)sc2-c2ccc(F)cc2)cc1 | – | 0.398 µM (active) |
| COc1ccc(N2C(=O)CCC(C(=O)Nc3ccccn3)C2c2ccc(OC)c(OC)c2)cc1 (stereo not drawn) | -26.4% | – |
| CC(C)(C)CNCCO | 6.23% [at 2.29 µM] | – |
| O=C(c1ccc(N2CCCCC2)c([N+](=O)[O-])c1)N(Cc1ccccc1)c1ccccn1 | – | 14.1 µM (active) |
| CNc1nc(-c2ccc(N(C)C)cc2)nc2ccccc12 | – | 0.2 µM (active) |
| O=C(O)[C@H](Cc1ccc(O)c([N+](=O)[O-])c1)N1C(=O)c2ccccc2C1=O | -17.9% [at 2.29 µM] | – |
| C/C(=N\Nc1nc(N)cc(Cl)n1)c1cccc([N+](=O)[O-])c1 | – | 11.2 µM (active) |
| CC(C)NC(=O)C(C)n1cccc1C(=O)c1ccccc1 (stereo not drawn) | – | 25.1 µM (active) |
| C/C(=N/NC(=O)c1ccc(NC(=O)c2ccc(F)cc2)cc1)c1ccccc1 | – | inactive |
| NCS(=O)(=O)O | -5.62% [at 2.29 µM] | – |

| Compound | activity, negative = inhibition | AC50 |
| --- | --- | --- |
| Cc1cc(Cl)ccc1NC(=O)CN1CCC(C(O)(c2ccccc2)c2ccccc2)CC1 | -9.89% | – |
| O=C(O)CSSCC(=O)O | -2.44% [at 11.4 µM] | – |
| CS(=O)(=O)Nc1cccc(-c2cncnc2Nc2ccccc2)c1 | – | 5.01 µM (active) |
| CCN1CCN(c2nn3c(=O)c4ccccc4nc3c3ccccc23)CC1 | – | 6.31 µM (active) |
| NC(N)=NC(N)=Nc1ccccc1 (tested in a mixture with another compound) | – | 3.16 µM (active) |
| CCN(CC)CCOC(=O)C(c1ccccc1)c1ccccc1 | – | 5.01 µM (active) |
| CC(C)CO/N=C1/C[C@@H](O)[C@@H](O)[C@@H]2[C@@H]3C(=O)N([C@@H](C)c4ccccc4)C(=O)[C@H]3CC[C@H]12 | 4.53% [at 11.4 µM] | – |
| COc1ccc(-c2cc(C(F)(F)F)nc(SCc3cccc(C(=O)O)c3)n2)cc1 | – | 7.08 µM (active) |
| O=C(O)c1cc(S(=O)(=O)N2CCCCC2)ccc1F | 14.6% | – |
| CCCCNc1ccc(C(=O)OCCOCCOCCOCCOCCOCCOCCOCCOCCOC)cc1 | 3.14% [at 25.6 µM] | – |
| CCC(=S)/C=C1\Sc2ccccc2N1CCCS(=O)(=O)O | -13% | – |
| COc1cccc(Nc2ncc3nc(CCc4ccccc4)c(=O)n(CCC#N)c3n2)c1 | -9.26% | – |
| Cc1cccc(C)c1NC(=O)CS(=O)CC(=O)Nc1ccc(F)cc1F (stereo not drawn) | -14.2% | – |
| NCCCCCCNS(=O)(=O)c1cccc2c(Cl)cccc12 | – | 7.94 µM (active) |
| Cc1n[nH]c(=O)[nH]c1=O | -6.49% [at 25.6 µM] | – |
| COCC(=O)N1CCC2(CC1)CN(c1ccccn1)C2 | -4.74% | – |
| CCCCCCC(C)n1cc(C(C)=O)c(=O)[nH]c1=O (stereo not drawn) | -24.8% | – |
| CS[C@@H](CC(=O)O)C(=O)O | 6.13% [at 11.4 µM] | – |
| COc1cc(OC)cc(C(=O)NC(=S)Nc2ccc(Cl)c(C(=O)O)c2)c1 | -4.61% | – |
| CC/C=C\CC[C@H](O)C1=CCCCC1=O | -2.33% [at 11.4 µM] | – |

| Compound | activity, negative = inhibition | AC50 |
| --- | --- | --- |
| CC1(C)S[C@@H]2[C@H](NC(=O)[C@@H](N)c3ccccc3)C(=O)N2[C@H]1C(=O)O[C@H]1OC(=O)c2ccccc21 | -13% [at 25.6 µM] | – |
| Cc1cccc(CNc2ncncc2-c2ccccc2C)c1 | – | 2.51 µM (active) |
| O=S(=O)(NCCCCCCc1ccccc1)c1cccc2c(Cl)cccc12 | – | 15.8 µM (active) |
| CCNc1nc(NCC)nc(N(C)N)n1 | – | 0.708 µM (active) |
| C[C@H]1/C=C\CC(=O)OC[C@H](C)C(=O)N2CCC[C@@H]2C(=O)OC1 | 7.07% [at 11.4 µM] | – |
| O=C1NC(=O)[C@@](Cc2ccccc2)(c2cccnc2)N1 | -17.1% [at 2.29 µM] | – |
| CCCc1nnc(NC(=O)CN2C(=O)C3C4C=CC(C4)C3C2=O)s1 (stereo not drawn) | -24.4% | – |
| Cc1ccccc1N1CCN(C(=O)c2ccccc2NC(=O)/C=C\C(=O)O)CC1 | 0.682% | – |
| CCCCCn1c(SCc2ccncc2)nc2cc(C(=O)NCc3ccco3)ccc2c1=O | – | 4.47 µM (active) |
| CC(C)(C)CC(C)(C)c1ccc(OCOCCOCCO)c(Cc2cc(C(C)(C)CC(C)(C)C)cc(Cc3cc(C(C)(C)CC(C)(C)C)ccc3OCOCCOCCO)c2OCOCCOCCO)c1 | -3.71% [at 25.6 µM] | – |
| O=C(Nc1cc(-c2nc3ccccc3s2)ccc1Cl)c1ccc2c(c1)OCO2 | – | 1.41 µM (active) |
| Cn1c(-c2ccccc2)cnc1N | – | 17.8 µM (active) |
| CC1CCN(c2ccccc2NC(=S)NC(=O)c2cccs2)CC1 | – | 7.08 µM (active) |
| COc1cccc(-c2nc(N(C)C)c3ccccc3n2)c1 | – | 0.251 µM (active) |
| NC(N)=NC(N)=Nc1ccccc1 | – | 31.6 µM (active) |
| CCOc1cc(C#N)c(NC(=O)c2cccnc2)cc1OCC | – | 20 µM (active) |
| CC1=C(C(=O)O)N2C(=O)[C@@H](NC(=O)[C@@H](N)C3=CCC=CC3)[C@@H]2SC1 | -0.757% | – |
| COc1cccc([C@@H]2Oc3ccc(OC)cc3/C(=N/O[C@@H](C)c3cc(-c4c(C)cc(C)cc4C)no3)[C@@H]2O)c1 | -10.9% [at 11.4 µM] | – |

Source: PubChem BioAssay AID1851 (National Center for Advancing Translational Sciences (NCATS), 2009)
